DRD3 antagonist: blocks the human D3 dopamine receptor. AID 652054. D3R cells, DiscoveRx beta-arrestin luminescence, antagonist mode; stronger effect = lower value. max response, negative = inhibition, %. P35462. 360,000 compounds, 2.5% hits; in the data active = max response below about -50%; inconclusive = no clear call, values can overlap the other calls
Target sequence (P35462 whole entry, looked up): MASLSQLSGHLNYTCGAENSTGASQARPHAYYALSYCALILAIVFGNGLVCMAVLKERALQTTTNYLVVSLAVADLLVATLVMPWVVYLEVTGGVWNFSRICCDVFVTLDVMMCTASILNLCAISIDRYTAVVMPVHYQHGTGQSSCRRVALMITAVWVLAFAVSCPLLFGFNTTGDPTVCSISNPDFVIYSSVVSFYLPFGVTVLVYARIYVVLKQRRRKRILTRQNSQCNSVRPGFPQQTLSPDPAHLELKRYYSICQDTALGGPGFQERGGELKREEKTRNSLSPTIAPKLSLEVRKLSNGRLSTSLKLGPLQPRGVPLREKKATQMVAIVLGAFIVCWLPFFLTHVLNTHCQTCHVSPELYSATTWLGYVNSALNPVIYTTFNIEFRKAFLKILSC
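Cells expressing the human receptor were seeded at 1500 cells/well, incubated overnight at 37 degrees C in 5% CO2, then exposed to library compounds with dopamine controls for 90 minutes at 37 degrees C before luminescent detection.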
D1 potentiator: enhances dopamine response at the human D1 receptor; 360,000 compounds, 0.036% hits; P21728; potentiation, % at 10 µM; AID 504651; HEK293 TREx D1 cells, calcium flux, dopamine EC20 potentiation; in the data active = potentiation above about 30%
D1 ag: activates the human D1 dopamine receptor. HEK293 T-REx D1 cells, calcium flux, agonist mode. activation, % at 2 µM. 360,000 compounds, 1% hits. P21728; in the data active = activation above about 30%
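Tetracycline-induced HEK293 TREx D1 cells, force-coupled to calcium signalling, were dye-loaded with a no-wash calcium kit. Compound was pin-added after a 10 s baseline. Fluorescence was read kinetically at 1 cycle/s for 180 s, with calcium rises flagged as agonism.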
D1 antagonist: antagonists of human D1 dopamine receptor | HEK293 TREx D1 cells, calcium flux, dopamine EC80; stronger effect = lower value | 360,000 compounds, 3.2% hits | activity change, negative = inhibition, % at 10 µM; in the data active = activity change below about -30%
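HEK293 T-REx cells expressing inducible, force-coupled D1 receptor; no-wash Ca dye, 30–90 min RT. Cmpd → 180 s read at 1 Hz → EC80 DA → 180 s read.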
DRD3 agonist: activates the human D3 dopamine receptor; max activation, %; P35462; 410,000 compounds, 0.58% hits; D3R DiscoveRx beta-arrestin cells, luminescence, 90 min; in the data active = max activation above about 30%
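Cells at 1500/well, incubated overnight, then treated with pinned compounds (dopamine as control) for 90 min at 37 degrees C. DiscoveRx reagent added for 30 - 60 minutes at room temperature; luminescence read.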
Each line names hits and unclear results; the compound was inactive in the other large screens. Hits are enriched below; roughly 6% of the tested compounds scored in any of these assays.

COC(=O)c1[nH]c2cccc(OC)c2c1NC(=O)C(C)N1CCC(C)CC1 (centres undefined)	none
COc1ccc(OC)c(CNC(=O)CN2N=C(c3ccc(Cl)cc3)CCC2=O)c1	none (no result: DRD3 antagonist)
COc1ccc(OCc2nnc(SCC(=O)N3c4ccccc4Sc4ccc(Cl)cc43)o2)cc1	none
Cc1nn2c(=O)cc(COC(=O)c3ccc(NC(=O)c4cccc(Br)c4)cc3)nc2s1	none (no result: DRD3 antagonist)
CCOC(=O)c1c(NC(=O)c2cc(=O)c3cc(C)ccc3o2)sc2c1CCCC2	none (no result: DRD3 antagonist)
O=C(Nc1ccccc1N1CCN(C(=O)c2ccccc2)CC1)c1ccccc1Cl	D1 antagonist -45
COc1ccc(C(=O)NCCS(=O)(=O)NCc2ccc(F)cc2)cc1	D1 antagonist -31
NC(=NCc1ccco1)NC(=O)c1ccccc1	none
COc1ccc(/C(O)=C2\C(=O)C(=O)N(Cc3ccco3)C2c2cc(OC)ccc2OC)cc1 (centres undefined)	D1 antagonist -30.5
CCOC(=O)c1cnc(-c2ccccc2)nc1N1CCOCC1	none
CCN1C(=S)SC(=O)C1=C1C=C(C)N(Cc2ccco2)C(C)=C1	D1 ag 171
COc1ccc(C(CNC(=O)COc2ccccc2)N2CCCCC2)cc1 (centres undefined)	DRD3 antagonist -115.8
COc1ccc(C(CNC(=O)c2cccc(S(=O)(=O)Nc3ccc(F)cc3)c2)N2CCCCC2)cc1 (centres undefined)	DRD3 antagonist -72.3 (no result: D1 potentiator, D1 ag, D1 antagonist)
Cc1ccc(-n2ncc3c(NNC(=O)c4ccccc4C)ncnc32)cc1	D1 antagonist -35.9 (no result: DRD3 antagonist)
CCSc1nnc(NC(=O)Cc2cccc(OC)c2)s1	none
COC1=C(NCc2ccc3c(c2)OCO3)C(=O)C(OC)=C(NCc2ccc3c(c2)OCO3)C1=O	none (no result: D1 potentiator, D1 ag, D1 antagonist)
COc1cc(C2C(C(=O)c3ccc(C)o3)=C(O)C(=O)N2c2cc(C)on2)cc(Br)c1O (centres undefined)	DRD3 antagonist -57
NC(N)=N/N=C/c1cc([N+](=O)[O-])ccc1O	none
OCCCNc1ncnc2sc3c(c12)CCN(Cc1ccccc1)C3	none
FC(F)OC(Cl)C(F)(F)F (centres undefined)	none (no result: DRD3 antagonist, D1 potentiator, D1 ag, D1 antagonist)
O=C(NC(=S)Nn1cnnc1)c1ccccc1Cl	none
Cc1ccc(NC(=O)CN2C(=O)CCn3nc(-c4cccn4C)cc32)cc1	none (no result: DRD3 antagonist)
COc1ccccc1CNC(=O)CCn1cnc2ccccc2c1=O	none (no result: DRD3 antagonist)
COCCCNC(=O)CCc1c(C)nc2c(-c3ccc(F)cc3)c(C)nn2c1C	DRD3 antagonist inconclusive, D1 antagonist -34
CCOC(=O)c1cccc(NC(=O)CCc2nc(-c3ccccc3F)no2)c1	none
NC(=O)OC[C@@H]1[C@H](NC(=O)/C(=N\OCC(=O)O)c2csc(N)n2)C(=O)N1S(=O)(=O)O	none (no result: DRD3 antagonist, D1 potentiator, D1 ag, D1 antagonist)
Cc1cccc(N=C2NC(=O)/C(=C3/C(=O)N(C)c4ccccc43)S2)c1C	DRD3 antagonist -93
CCO[C@H]1OC(C(=O)O)=C[C@@H](c2cn(C(C)=O)c3ccccc23)[C@@H]1CCCO	none (no result: D1 potentiator, D1 ag, D1 antagonist)
CC1CCN(C(=O)c2[nH]cnc2C(=O)NCc2ccccc2)CC1	none
Cc1ccc(-n2ncc3c(Nc4ccc5c(c4)OCCO5)ncnc32)cc1C	DRD3 agonist 48.1 (no result: DRD3 antagonist)
CC(=NNC(=S)Nc1ccccc1)c1ccccn1	none (no result: D1 potentiator, D1 ag, D1 antagonist)
COc1ccc(CCNc2oc(-c3ccc(C)cc3)nc2C#N)cc1OC	none
C#CCOCCOCCOCCNc1nc(N2CCN(C(=O)CCCCCCCCCCNC(=O)Cn3cc(CCCCCN)nn3)CC2)nc(N2CCN(C(=O)CCCCCCCCCCNC(=O)[C@@H](CCC(=O)O)n3cc(CCCCCN)nn3)CC2)n1	D1 ag 39.0
CCOCCCN(C(=O)Nc1ccc(Cl)cc1)C1CCN(C(C)=O)CC1	D1 antagonist -30 (no result: DRD3 antagonist)
O=c1c2cc3c(cc2[nH]c(=S)n1C1CCN(Cc2ccccc2)CC1)OCO3	DRD3 antagonist inconclusive, D1 antagonist -32
O=C1/C(=C/c2ccccn2)COc2ccccc21	none
Cc1ccccc1-c1nn2c(=O)cc(CN3CCN(C(=O)c4ccccc4Br)CC3)nc2s1	none (no result: DRD3 antagonist)
O=[N+]([O-])c1ccc(O)c(/C=N/n2cnnc2)c1	DRD3 antagonist -83.0

High-throughput results: PubChem BioAssay, National Center for Advancing Translational Sciences (NCATS)
